{
  "source": "the supplement of paper PMC9023506",
  "note": "Where a name gives a salt, the structure may show the parent alone.",
  "data": [
    {"system": "Danio rerio larvae (5 dpf)", "assay": "excitability to 1-s acoustic pulses, difference vs DMSO (percentage points (treated minus DMSO)); higher = more of the behaviour than the DMSO vehicle control", "conditions": "10 µM; exposure time: 3 h pre-incubation + 3 h imaging", "method": "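5-dpf wild-type zebrafish larvae were imaged in 96-well plates. They were treated with 190 Tocris FDA-approved drugs at 10 µM (1 µl/ml DMSO) for 3 h before and 3 h during imaging at 28.5 °C, 48 larvae per drug. Automated image analysis gave % time moving and optomotor responses. Values are drug group mean minus DMSO vehicle mean (n=844), in percentage points, for 10 behaviours.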", "values": [
      {"smiles": "CC1=Nc2ccc(Cl)cc2S(=O)(=O)N1", "note": "[Diazoxide]", "excitability to 1-s acoustic pulses": 0.689},
      {"smiles": "Nc1ccn([C@@H]2O[C@H](CO)[C@@H](O)C2(F)F)c(=O)n1", "note": "[Gemcitabine hydrochloride]", "excitability to 1-s acoustic pulses": -1.2},
      {"smiles": "Cc1cccc(C)c1OCC(C)N", "note": "(stereo not given) [Mexiletine hydrochloride]", "excitability to 1-s acoustic pulses": 1.36},
      {"smiles": "CC[C@H]1OC(=O)[C@H](C)[C@@H](O[C@H]2C[C@@](C)(OC)[C@@H](O)[C@H](C)O2)[C@H](C)[C@@H](O[C@@H]2O[C@H](C)C[C@H](N(C)C)[C@H]2O)[C@](C)(O)C[C@@H](C)CN(C)[C@H](C)[C@@H](O)[C@]1(C)O", "note": "[Azithromycin]", "excitability to 1-s acoustic pulses": 13},
      {"smiles": "CCN(Cc1ccncc1)C(=O)C(CO)c1ccccc1", "note": "(stereo not given) [Tropicamide]", "excitability to 1-s acoustic pulses": 0.232},
      {"smiles": "Nc1nc(Cl)nc2c1ncn2[C@@H]1O[C@H](CO)[C@@H](O)[C@@H]1F", "note": "[Clofarabine]", "excitability to 1-s acoustic pulses": 2.22},
      {"smiles": "Cc1ccc(N(CC2=NCCN2)c2cccc(O)c2)cc1", "note": "[Phentolamine Mesylate]", "excitability to 1-s acoustic pulses": 15.7},
      {"smiles": "CN(CCOc1ccc(CC2SC(=O)NC2=O)cc1)c1ccccn1", "note": "(stereo not given) [Rosiglitazone]", "excitability to 1-s acoustic pulses": 15},
      {"smiles": "OC(c1cc(C(F)(F)F)nc2c(C(F)(F)F)cccc12)C1CCCCN1", "note": "(stereo not given) [Mefloquine hydrochloride]", "excitability to 1-s acoustic pulses": 14},
      {"smiles": "CO[C@H]1/C=C/O[C@@]2(C)Oc3c(C)c(O)c4c(O)c(c5c(nc6cc(C)ccn65)c4c3C2=O)NC(=O)/C(C)=C\\C=C\\[C@H](C)[C@H](O)[C@@H](C)[C@@H](O)[C@@H](C)[C@H](OC(C)=O)[C@@H]1C", "note": "[Rifaximin]", "excitability to 1-s acoustic pulses": 4.07},
      {"smiles": "OC(CNCC(O)C1CCc2cc(F)ccc2O1)C1CCc2cc(F)ccc2O1", "note": "(stereo not given) [Nebivolol hydrochloride]", "excitability to 1-s acoustic pulses": 15.9},
      {"smiles": "O=C(c1ccc(OCCN2CCCCC2)cc1)c1c(-c2ccc(O)cc2)sc2cc(O)ccc12", "note": "[Raloxifene hydrochloride]", "excitability to 1-s acoustic pulses": 9.93},
      {"smiles": "CCCc1nc(C(C)(C)O)c(C(=O)O)n1Cc1ccc(-c2ccccc2-c2nnn[nH]2)cc1", "note": "[Olmesartan]", "excitability to 1-s acoustic pulses": -0.185},
      {"smiles": "CC1(C)O[C@@H]2[C@@H](CO[C@@]3(COS(N)(=O)=O)OC(C)(C)O[C@@H]23)O1", "note": "[Topiramate]", "excitability to 1-s acoustic pulses": 4.36},
      {"smiles": "C[C@H]1C[C@@H]2[C@H]([C@@H](O)C[C@@]3(C)[C@H]2CC[C@]3(O)C(=O)CO)[C@@]2(C)C=CC(=O)C=C12", "note": "[Methylprednisolone]", "excitability to 1-s acoustic pulses": 0.503},
      {"smiles": "Cc1nc(-c2ccc(OCC(C)C)c(C#N)c2)sc1C(=O)O", "note": "[Febuxostat]", "excitability to 1-s acoustic pulses": -0.372},
      {"smiles": "CC(C)N(CCCCOCC(=O)NS(C)(=O)=O)c1cnc(-c2ccccc2)c(-c2ccccc2)n1", "note": "[Selexipag]", "excitability to 1-s acoustic pulses": 5.77},
      {"smiles": "Nc1nc2c(ncn2COCCO)c(=O)[nH]1", "note": "[Acyclovir]", "excitability to 1-s acoustic pulses": 0.524},
      {"smiles": "CN/C(=N\\CCSCc1nc[nH]c1C)NC#N", "note": "[Cimetidine]", "excitability to 1-s acoustic pulses": -2.12},
      {"smiles": "COc1cc([C@@H]2c3cc4c(cc3[C@@H](O[C@@H]3O[C@@H]5CO[C@@H](C)O[C@H]5[C@H](O)[C@H]3O)[C@H]3COC(=O)[C@H]23)OCO4)cc(OC)c1O", "note": "[Etoposide]", "excitability to 1-s acoustic pulses": 9.69},
      {"smiles": "CN1CCN(CCCN2c3ccccc3Sc3ccc(Cl)cc32)CC1", "note": "[Prochlorperazine dimaleate]", "excitability to 1-s acoustic pulses": 23.6},
      {"smiles": "COc1cc(Nc2c(C#N)cnc3cc(OCCCN4CCN(C)CC4)c(OC)cc23)c(Cl)cc1Cl", "note": "[Bosutinib]", "excitability to 1-s acoustic pulses": 6.48},
      {"smiles": "CCOC(=O)[C@H](CCc1ccccc1)N[C@@H](C)C(=O)N1[C@H](C(=O)O)C[C@@H]2CCC[C@@H]21", "note": "[Ramipril]", "excitability to 1-s acoustic pulses": 4.17},
      {"smiles": "Cc1ccsc1C(=CCCN1CCC[C@@H](C(=O)O)C1)c1sccc1C", "note": "[Tiagabine hydrochloride]", "excitability to 1-s acoustic pulses": -9.16},
      {"smiles": "O=C(O)C[C@H](O)C[C@H](O)/C=C/c1c(C2CC2)nc2ccccc2c1-c1ccc(F)cc1", "note": "[Pitavastatin calcium]", "excitability to 1-s acoustic pulses": 0.628},
      {"smiles": "O=c1[nH]c(=O)n([C@H]2C[C@H](O)[C@@H](CO)O2)cc1C(F)(F)F", "note": "[Trifluorothymidine]", "excitability to 1-s acoustic pulses": 2.88},
      {"smiles": "C[C@@H](O[C@H]1OCCN(Cc2n[nH]c(=O)[nH]2)[C@H]1c1ccc(F)cc1)c1cc(C(F)(F)F)cc(C(F)(F)F)c1", "note": "[Aprepitant]", "excitability to 1-s acoustic pulses": 8.09},
      {"smiles": "C#CCN[C@@H]1CCc2ccccc21", "note": "[Rasagiline mesylate]", "excitability to 1-s acoustic pulses": -3.66},
      {"smiles": "CC(C)COCC(CN(Cc1ccccc1)c1ccccc1)N1CCCC1", "note": "(stereo not given) [Bepridil hydrochloride]", "excitability to 1-s acoustic pulses": 15},
      {"smiles": "Brc1c(NC2=NCCN2)ccc2nccnc12", "excitability to 1-s acoustic pulses": 7.01},
      {"smiles": "COc1ccccc1OCCNCC(O)COc1cccc2[nH]c3ccccc3c12", "note": "(stereo not given) [Carvedilol]", "excitability to 1-s acoustic pulses": 21},
      {"smiles": "O=C1CCc2ccc(OCCCCN3CCN(c4cccc(Cl)c4Cl)CC3)cc2N1", "note": "[Aripiprazole]", "excitability to 1-s acoustic pulses": 16.5},
      {"smiles": "CCCCc1nc(Cl)c(CO)n1Cc1ccc(-c2ccccc2-c2nnn[nH]2)cc1", "note": "[Losartan potassium]", "excitability to 1-s acoustic pulses": 5.58},
      {"smiles": "N#C[C@@H]1C[C@@H]2C[C@@H]2N1C(=O)[C@@H](N)C12CC3CC(CC(O)(C3)C1)C2", "note": "[Saxagliptin hydrochloride]", "excitability to 1-s acoustic pulses": 2.82},
      {"smiles": "Nc1nc2[nH]cc(CCc3ccc(C(=O)N[C@@H](CCC(=O)O)C(=O)O)cc3)c2c(=O)[nH]1", "note": "[Pemetrexed]", "excitability to 1-s acoustic pulses": 2.29},
      {"smiles": "COc1cc2ncnc(Nc3ccc(F)c(Cl)c3)c2cc1OCCCN1CCOCC1", "note": "[Iressa]", "excitability to 1-s acoustic pulses": 18},
      {"smiles": "O=C(O[C@@H]1C[C@@H]2C[C@H]3C[C@H](C1)N2CC3=O)c1c[nH]c2ccccc12", "note": "[Dolasetron mesylate]", "excitability to 1-s acoustic pulses": 9.61},
      {"smiles": "Cc1ccc(O)c([C@H](CCN(C(C)C)C(C)C)c2ccccc2)c1", "note": "[Tolterodine L-tartrate]", "excitability to 1-s acoustic pulses": 7.2},
      {"smiles": "Nc1cc(N2CCCCC2)nc(N)[n+]1[O-]", "note": "[Minoxidil]", "excitability to 1-s acoustic pulses": 1},
      {"smiles": "Cc1cccc(CN2CCN(C(c3ccccc3)c3ccc(Cl)cc3)CC2)c1", "note": "(stereo not given) [Meclizine dihydrochloride]", "excitability to 1-s acoustic pulses": 9.5}
    ]}
  ]
}
